From PubChem BioAssay
Hits are enriched below; roughly 3% of the tested compounds scored in any of these assays.
p53null 39C tox: p53 null cell cytotoxicity, nonpermissive temperature; Potency, µM (top dose mostly 46.1 µM), hits mostly cytotoxic; actives 0.97% (n = 55,000); H1299 p53-null (neo) cells, 39C, ATPlite viability, 24 h; AID 904; also: nearly all actives have a fitted effect of over 50% in size
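Following overnight plating at 37C (600 cells/well), H1299-neo or H1299-p53A138V cells are dosed up to 46 uM. Incubation lasts 24 hr at 39C before ATP detection.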
p53null 32C tox: kills p53 null cells at the permissive temperature. actives 0.62% (n = 55,000). AID 903. Potency, µM (top dose mostly 46.1 µM), most hits filed as cytotoxic. H1299-neo p53 null cells, ATP luminescence, 24 h, 32C; also: nearly all actives have a fitted effect of over 55% in size
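Cells lacking p53 (H1299-neo) are plated at 600 per well and allowed to settle overnight at 37C. Test compounds (up to 46 uM) are added and held 24 hours at 32C, then ATP is quantified by luminescence.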
OvCa metastasis: ovarian cancer metastasis inhibition, 3D TME model. actives 0.1% (n = 46,000). SKOV3ip1-GFP adhesion/invasion on 3D omental model, fluorescence. Potency, µM (doses to about 45.8 µM), usual class: inhibitors. AID 1963576; also: nearly all actives have a fitted effect of over 65% in size
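A 3D layer of primary human omental fibroblasts, mesothelial cells, fibronectin and collagen I, grown 48 hr, received SKOV3ip1-GFP cells in serum-free medium plus compounds at 0.36-46 umol/L. After 2 hr RT and 16 hr 37 C, fixed adherent GFP cells were counted; normalized to DMSO and tomatine.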
mTORC1 inh: reduces mTORC1 signaling in Tsc2 and p53 null MEF cells. Tsc2-/- p53-/- MEF, phospho-rpS6 immunofluorescence/PI, 24 h. Potency, µM (doses to about 38.3 µM), most hits filed as inhibitors. actives 0.78% (n = 44,000). AID 493208; also: nearly all actives have a fitted effect of over 50% in size
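Compounds act on Tsc2-/-, p53-/- fibroblasts carrying an empty vector for 24 h before fixation and dual staining for phospho-S6 and DNA (propidium iodide). Values are percentages of cells above a rapamycin-defined pS6/PI threshold.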
S16 F2sN tox: toxic to S16 Pmp22-F2sN Schwann cells; S16 Pmp22-F2sN Schwann cells viability, CellTiter-Glo, 24 h; Potency, µM (doses to about 57.5 µM), usual class: cytotoxic; actives 0.48% (n = 43,000); also: nearly all actives have a fitted effect of over 65% in size
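Used to flag compounds lowering reporter output through toxicity, this quantitative HTS measures ATP-based CellTiter-Glo luminescence in S16 Pmp22-F2sN Schwann cells after 24 h compound exposure at 37C.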
PMP22 txn: modulators of PMP22 gene transcription in S16 Schwann cells; S16 Pmp22-F2sN Schwann cells, FLuc/NLuc coincidence luminescence, 24 h; actives 2% (n = 43,000); Potency, µM (titrated, usually from 57.5 µM), most hits filed as inhibitors; active = clear falling dose curves in both reporters; inconclusive = both reporters move, but less clearly or upward; inactive = either reporter flat; the % is the NLuc reporter signal
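qHTS, 1536-well. Cells seeded, compounds added by pin tool, 24 h 37C. Nano-Glo reagent 1 (lysis/FLuc), 10 min RT, read; Stop&Glo, 10 min RT, read NLuc.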
NLuc saturating: counter-screen for PMP22 expression modulators: NanoLuc inhibition, saturating substrate; Secreted NLuc enzyme (filtered S16 cell medium), Nano-Glo luminescence; Potency, µM (doses to about 57.5 µM), most hits filed as inhibitors; AID 1508638; shares compounds with PMP22 txn; actives 4% (n = 690)
NLuc Km ctr: counter-screen for PMP22 expression modulators: NanoLuc inhibition at Km; actives 5% (n = 690); Potency, µM (top dose mostly 57.5 µM), hits mostly inhibitors; AID 1508639; shares compounds with PMP22 txn; secreted NLuc enzyme, coelenterazine luminescence, Km conditions
FLuc counter: inhibits firefly luciferase, PMP22 counter-screen | shares compounds with PMP22 txn | purified P. pyralis FLuc, luminescence, 10 min | Potency, µM (doses to about 57.5 µM), hits mostly inhibitors | 690 tested, under 10 active
Target sequence (P08659 whole entry, looked up): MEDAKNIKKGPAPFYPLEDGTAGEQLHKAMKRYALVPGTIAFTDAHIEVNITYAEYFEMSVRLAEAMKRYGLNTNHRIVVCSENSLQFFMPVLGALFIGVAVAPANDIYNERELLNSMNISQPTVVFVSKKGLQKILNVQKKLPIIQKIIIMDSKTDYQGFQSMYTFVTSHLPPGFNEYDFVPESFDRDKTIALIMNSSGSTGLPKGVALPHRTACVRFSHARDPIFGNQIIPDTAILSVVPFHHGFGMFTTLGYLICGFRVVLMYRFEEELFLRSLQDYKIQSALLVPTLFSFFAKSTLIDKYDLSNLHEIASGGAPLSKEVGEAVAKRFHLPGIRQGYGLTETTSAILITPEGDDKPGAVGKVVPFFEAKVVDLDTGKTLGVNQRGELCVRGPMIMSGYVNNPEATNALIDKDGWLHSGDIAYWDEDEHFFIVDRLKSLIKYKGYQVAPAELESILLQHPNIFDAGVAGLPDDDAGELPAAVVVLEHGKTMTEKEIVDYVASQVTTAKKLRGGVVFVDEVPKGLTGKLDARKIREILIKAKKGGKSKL
S16 viab conf: confirmation of cytotoxicity in S16 Pmp22-F2sN Schwann cells (luciferase reporters placed in the Pmp22 gene); shares compounds with PMP22 txn; S16 Schwann cells viability, CellTiter-Glo ATP luminescence, 24 h; Potency, µM (doses to about 57.5 µM), actives largely listed as cytotoxic; actives 7% (n = 690); AID 1508641
PMP22 txn cnf: PMP22 transcription modulation, confirmatory; actives 22% (n = 690); Potency, µM (highest dose often 57.5 µM), usual class: inhibitors; shares compounds with PMP22 txn; S16 Schwann cells Pmp22-F2sN, dual luciferase, 24 h; active = clear falling dose curves in both reporters; inconclusive = both reporters move, but less clearly or upward; inactive = either reporter flat; the % is the FLuc reporter signal
Large screens that a line does not name were inactive (follow-up assays come after a bar, where shown). Unless noted, calls follow the shape of the dose curve; as a rule, active = well fitted curve in the direction sought with a large enough effect; inconclusive = small, poorly fitted or top-dose-only effect, or another doubt; inactive = no such curve, though single readings can be large; an effect the other way counts as inactive or inconclusive.

Cc1ccc(C)c(N2CCN(C(=O)C3CCCN(S(=O)(=O)c4ccc5c(c4)oc(=O)n5C)C3)CC2)c1 (centres undefined)	p53null 32C tox inconclusive, PMP22 txn 15µM | NLuc saturating inactive | NLuc Km ctr inactive | FLuc counter inactive | S16 viab conf inactive | PMP22 txn cnf inconclusive
Cc1ccc(Cn2c(C(=O)O)c(CNCc3ccc(OC(C)C)cc3)c3ccc(C)cc32)cc1	p53null 39C tox inconclusive, p53null 32C tox inconclusive, mTORC1 inh inconclusive, S16 F2sN tox inconclusive, PMP22 txn inconclusive
COc1ccc(C(=O)Nc2ccc3nc(SCC(=O)N4CCc5ccccc54)sc3c2)cc1	none
COc1ccc(-c2nnc(SCC(=O)NCc3ccccc3)nc2-c2ccc(OC)c(OC)c2)cc1OC	PMP22 txn 7.3µM | NLuc saturating inconclusive | NLuc Km ctr inconclusive | FLuc counter inactive | S16 viab conf inactive | PMP22 txn cnf inconclusive
Cc1ccccc1C(=O)c1ccc(Nc2ccc(Br)cc2N)cc1Cl	none (no result: p53null 39C tox, p53null 32C tox, mTORC1 inh, S16 F2sN tox, PMP22 txn)
Cc1c(Cl)cccc1NC(=O)Cn1c(=O)n(Cc2ccco2)c(=O)c2sc3ccccc3c21	PMP22 txn 13µM | NLuc saturating inactive | NLuc Km ctr inactive | FLuc counter inactive | S16 viab conf inactive | PMP22 txn cnf 15µM
CCn1ccc2c(OCC(=O)Nc3ccccc3C)cccc2c1=O	PMP22 txn inconclusive
CCCCn1c(=N)c(C(=O)NC2CCCCC2)cc2c(=O)n3cccc(C)c3nc21	none
Cc1ccc(Cl)cc1NC(=O)c1cnn2c(C(F)F)cc(-c3ccccc3)nc12	none
Cc1ccc(CSc2nc3ccc(NC(=O)COc4ccccc4)cc3s2)cc1	PMP22 txn 15µM | NLuc saturating inactive | NLuc Km ctr inactive | FLuc counter inactive | S16 viab conf inactive | PMP22 txn cnf inactive
Cn1c(=O)oc2cc(S(=O)(=O)N3CCC(C(=O)N4CCN(c5cccc(Cl)c5)CC4)CC3)ccc21	S16 F2sN tox inconclusive, PMP22 txn inconclusive
COc1ccc(C)cc1NC(=O)c1nnn(CC(=O)Nc2c(C)cccc2C)c1N	PMP22 txn 9.2µM | NLuc saturating inactive | NLuc Km ctr inactive | FLuc counter inactive | S16 viab conf inconclusive | PMP22 txn cnf inconclusive
CCc1cc2c(cc1N1CCC(N3CCOCC3)CC1)C(C)(C)c1[nH]c3cc(C#N)ccc3c1C2=O	none (no result: p53null 39C tox, p53null 32C tox, mTORC1 inh, S16 F2sN tox, PMP22 txn)
Cc1cc(C)cc(-n2c(SCC(=O)Nc3nnc(C)s3)nc3c([nH]c4ccccc43)c2=O)c1	PMP22 txn 16µM | NLuc saturating inconclusive | NLuc Km ctr inconclusive | FLuc counter inactive | S16 viab conf inactive | PMP22 txn cnf inconclusive
CCN(CC)c1ccc(-c2nc(-c3ccccn3)no2)cc1[N+](=O)[O-]	PMP22 txn inconclusive
COc1ccc(Nc2c3c(nc4ccc(NC(=O)c5cc(Cl)ccc5OC)cc24)CCCC3)cc1OC	p53null 39C tox 5µM, p53null 32C tox 6.3µM, OvCa metastasis inconclusive, S16 F2sN tox inconclusive, PMP22 txn 4.7µM | NLuc saturating inactive | NLuc Km ctr inactive | FLuc counter inactive | S16 viab conf 14µM | PMP22 txn cnf 9.7µM
